According to PubChem BioAssay (NCATS):
Inconclusive results are not listed. A call without a number means that no potency is given here. Values without a mark were called inactive. Active and inactive are the calls of the source. The call rests on the fitted dose curve; in most records, active means well fitted curve in the direction sought with a large enough effect; inconclusive means small, poorly fitted or top-dose-only effect, or another doubt; inactive means no such curve, though single readings can be large; an effect the other way counts as inactive or inconclusive.

Experiments:
C33A = test: Primary qHTS to identify gynecologic anti-cancer compounds using libraries of approved drugs and bioactive compounds (AID 1345084); conditions: Gynecologic cancer cell panel viability, ATPlite luminescence, 48 h; series mostly up to 57.5 µM; further: nearly all actives have a fitted effect of over 55% in size
Outline: (§1)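 Cytotoxicity screen measuring ATP content by luciferase luminescence. Each compound is applied at five concentrations for 48 h at 37 C with 5% CO2.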

CAOV3 = test: as above; conditions: Gynecologic cancer cell panel viability, ATPlite luminescence, 48 h; series mostly up to 57.5 µM
Outline: as §1

CASKI = test: as above; conditions: Gynecologic cancer cell panel viability, ATPlite luminescence, 48 h; series mostly up to 57.5 µM
Outline: as §1

Es-2 = test: as above; conditions: Gynecologic cancer cell panel viability, ATPlite luminescence, 48 h; series mostly up to 57.5 µM
Outline: as §1

HeLa = test: as above; conditions: Gynecologic cancer cell panel viability, ATPlite luminescence, 48 h; series mostly up to 57.5 µM
Outline: as §1

Hek293T = test: as above; conditions: Gynecologic cancer cell panel viability, ATPlite luminescence, 48 h, control line for the selectivity index; series mostly up to 57.5 µM
Outline: as §1

JEG-3 = test: as above; conditions: Gynecologic cancer cell panel viability, ATPlite luminescence, 48 h; series mostly up to 57.5 µM
Outline: as §1

OV90 = test: as above; conditions: Gynecologic cancer cell panel viability, ATPlite luminescence, 48 h; series mostly up to 57.5 µM
Outline: as §1

PA-1 = test: as above; conditions: Gynecologic cancer cell panel viability, ATPlite luminescence, 48 h; series mostly up to 57.5 µM
Outline: as §1

Tov-21-G = test: as above; conditions: Gynecologic cancer cell panel viability, ATPlite luminescence, 48 h; series mostly up to 57.5 µM
Outline: as §1

Tov112D = test: as above; conditions: Gynecologic cancer cell panel viability, ATPlite luminescence, 48 h; series mostly up to 57.5 µM
Outline: as §1

SKOV3 = test: as above; conditions: Gynecologic cancer cell panel viability, ATPlite luminescence, 48 h; series mostly up to 57.5 µM
Outline: as §1

[1] = qHTS assay to identify inhibitors of the type 1 interferon - major histocompatibility complex class I in skeletal muscle: Counter screen cell viability and HiBit confirmation (AID 1347412); conditions: iHSKM muscle cells + IFN-b, HiBiT or CellTiter-Glo, 24 h; further: nearly all actives have a fitted effect of over 60% in size
Outline: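 After 24 h with human IFN-beta (4 ng/ml) and compound titrations (top 46 uM final, 1:3, 12 points), HLA-B HiBit myoblasts were lysed for either Nano-Glo HiBiT luminescence or CellTiter Glo viability on paired plates.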
Potency means the concentration at half of the fitted maximal effect.

Structure (SMILES)	Potency (C33A)	Potency (CAOV3)	Potency (CASKI)	Potency (Es-2)	Potency (HeLa)	Potency (Hek293T)	Potency (JEG-3)	Potency (OV90)	Potency (PA-1)	Potency (Tov-21-G)	Potency (Tov112D)	Potency (SKOV3)	Potency ([1]; HiBiT)	activity change, negative = inhibition ([1]; Viability, at 45.9 µM (top of the series)) [%]
C[C@@H](c1ccc2nccn2c1)n1nnc2ncc(-c3cnn(C)c3)nc21	inactive	inactive	inactive	inactive	inactive	inactive	inactive	inactive	inactive	inactive	inactive	–	–	–
CC(/C=C/C(=O)NO)=C\[C@@H](C)C(=O)c1ccc(N(C)C)cc1	3.55 µM (active)	4.47 µM (active)	1.58 µM (active)	5.62 µM (active)	3.55 µM (active)	3.16 µM (active)	1.41 µM (active)	2.24 µM (active)	1 µM (active)	3.55 µM (active)	1.78 µM (active)	1.58 µM (active)	1.76 µM (active)	-7.11
C/C(=C\CCC(C)C1=CCC2(C)OC3=C(CC12)C(=O)C(O)CC3)CO (stereo unspecified)	inactive	inactive	inactive	inactive	inactive	inactive	inactive	inactive	inactive	inactive	inactive	–	–	–
COc1cc2c(cc1OC(C)C)[C@H](c1ccc(Cl)cc1)N(c1ccc(N(C)CC3CCC(N4CCN(C)C(=O)C4)CC3)cc1)C(=O)C2 (stereo partly specified)	inactive	inactive	inactive	inactive	inactive	inactive	inactive	inactive	11.2 µM (active)	–	inactive	inactive	–	–
OC[C@H]1O[C@@H](OC/C=C/c2ccc(O)cc2)[C@H](O)[C@@H](O)[C@@H]1O	inactive	inactive	inactive	inactive	inactive	inactive	inactive	inactive	inactive	inactive	inactive	–	–	–
C=C1C(=O)OC2/C=C(\CO)CC/C=C(\C=O)C(OC)C(OC(=O)C(C)CC)C12 (stereo unspecified)	inactive	inactive	inactive	inactive	inactive	inactive	inactive	inactive	inactive	–	inactive	inactive	–	–
N#CC(CCCN1CCN(/N=C/c2cccnc2)CC1)(c1ccccc1)c1ccccc1	inactive	inactive	inactive	inactive	inactive	inactive	inactive	inactive	inactive	inactive	inactive	–	–	–
C[C@@H]1CC[C@@]23CC[C@]4(C)[C@@](C=CC5[C@@]6(C)CC[C@H](O)C(C)(C)C6CC[C@]54C)(OC2=O)C3[C@H]1C (stereo partly specified)	inactive	inactive	inactive	inactive	inactive	inactive	inactive	inactive	inactive	inactive	inactive	–	–	–
O=C(Nc1ccccc1)c1ccc(Nc2nnc(-c3ccc(O)cc3)c3ccccc23)cc1	inactive	inactive	inactive	inactive	inactive	inactive	inactive	inactive	inactive	inactive	inactive	–	–	–
CC1(C)CC[C@]2(C(=O)O)CC[C@]3(C)C(=CCC4[C@@]5(C)C[C@@H](O)[C@H](O)[C@@](C)(CO)C5CC[C@]43C)[C@@H]2[C@@H]1O (stereo partly specified)	inactive	inactive	inactive	inactive	inactive	inactive	inactive	inactive	inactive	inactive	inactive	–	–	–
c1cc(NCCc2c[nH]c3ccccc23)cc(Nc2ccncc2)c1	inactive	inactive	inactive	inactive	inactive	inactive	inactive	inactive	inactive	inactive	inactive	–	–	–
CC(C)(F)CC(NC(c1ccc(-c2ccc(S(C)(=O)=O)cc2)cc1)C(F)(F)F)C(=O)NC1(C#N)CC1 (stereo unspecified)	inactive	inactive	inactive	inactive	inactive	inactive	inactive	inactive	inactive	inactive	inactive	–	–	–
Cc1cccc(CC(=O)N2CCc3c2ccc(-c2cn(C)c4ncnc(N)c24)c3F)n1	inactive	inactive	inactive	inactive	inactive	inactive	inactive	inactive	inactive	inactive	inactive	–	–	–
S=C(c1ccc(-c2ccc(Cl)c(Cl)c2)o1)N1CCCCC1	inactive	inactive	inactive	inactive	inactive	inactive	inactive	inactive	inactive	inactive	inactive	–	–	–
Clc1ccc(Cn2c(Cc3ccccc3)nc3ccccc32)cc1	inactive	inactive	inactive	inactive	inactive	inactive	inactive	inactive	inactive	inactive	inactive	–	–	–
C[C@H](Nc1cc2c(-c3ccc4c(c3)OCO4)noc2cn1)c1ccccc1	inactive	inactive	inactive	inactive	inactive	inactive	inactive	inactive	inactive	inactive	inactive	–	–	–
CC(=O)O[C@@H]1C[C@@]2(C)C(CC[C@]3(C)C2CC=C2C4CC(C)(C)CC[C@]4(C(=O)O)CC[C@]23C)C(C)(C)[C@H]1O (stereo partly specified)	inactive	inactive	inactive	inactive	inactive	inactive	inactive	inactive	inactive	inactive	inactive	–	–	–

Structure (SMILES)	Potency (C33A)	Potency (CAOV3)	Potency (CASKI)	Potency (Es-2)	Potency (HeLa)	Potency (Hek293T)	Potency (JEG-3)	Potency (OV90)	Potency (PA-1)	Potency (Tov-21-G)	Potency (Tov112D)	Potency (SKOV3)	Potency ([1]; HiBiT)	activity change, negative = inhibition ([1]; Viability, at 45.9 µM (top of the series)) [%]
COc1ccc2nccc(C(=O)CC[C@@H]3CCN(CC#Cc4cc(F)cc(F)c4F)C[C@@H]3C(=O)O)c2c1	inactive	inactive	inactive	inactive	inactive	inactive	inactive	inactive	inactive	inactive	inactive	–	–	–
CC(C)=C[C@@H]1[C@H](CO[C@@H]2O[C@H](CO)[C@@H](O)[C@H](O)[C@H]2O)C1(C)C	inactive	inactive	inactive	inactive	inactive	inactive	inactive	inactive	inactive	inactive	inactive	–	–	–
O=c1cc(OCc2ccc(F)cc2)ccn1-c1ccc(OCCN2CCCC2)cc1	inactive	inactive	inactive	inactive	inactive	inactive	inactive	inactive	inactive	inactive	inactive	–	–	–
C/C(=C/CO)CCC1C(C)CCC2C(C)(C)CCCC12C (stereo unspecified)	inactive	inactive	inactive	inactive	inactive	inactive	inactive	inactive	inactive	inactive	inactive	–	–	–
C=C1C(=O)OC2CC(C)C(CCC(C)=O)=CCC12 (stereo unspecified)	inactive	inactive	inactive	inactive	inactive	inactive	inactive	inactive	inactive	–	inactive	inactive	–	–
C=C1C(=O)O[C@@H]2C[C@H](C)C3=CC(=O)[C@H](O)[C@@]3(C)C[C@H]12	inactive	inactive	inactive	inactive	inactive	inactive	inactive	inactive	inactive	inactive	inactive	–	–	–
NC(N)=N/N=C/c1ccccc1Cl	inactive	inactive	inactive	inactive	inactive	inactive	inactive	inactive	inactive	inactive	inactive	–	–	–
COc1cc(-c2cn(C3CCc4c(F)cccc4N(CC(F)(F)F)C3=O)nn2)ccc1-n1cnc(C)c1 (stereo unspecified)	inactive	inactive	inactive	inactive	inactive	inactive	inactive	inactive	inactive	inactive	inactive	–	–	–
Fc1ccc(-c2cncc(CN3CCN(c4cccc5c4OCCO5)CC3)c2)cc1	inactive	inactive	inactive	inactive	inactive	inactive	inactive	inactive	inactive	inactive	inactive	–	–	–
COc1ccc(S(=O)(=O)N2CCC[C@H]2C(=O)Nc2cc(C)cc(C)c2)cc1	inactive	inactive	inactive	inactive	inactive	inactive	inactive	inactive	inactive	–	inactive	inactive	–	–
O=C(NCc1ccccc1-c1ccccc1C(=O)NCCc1ccccn1)OCc1ccccc1	inactive	inactive	inactive	inactive	inactive	inactive	inactive	inactive	inactive	inactive	inactive	–	–	–
CCCCC1CCC(c2nc(-c3ccncc3)no2)CC1 (stereo unspecified)	inactive	inactive	inactive	inactive	inactive	inactive	inactive	inactive	inactive	inactive	inactive	–	–	–
COC1CCN(c2cccc(-c3cc(NC(C)=O)nc(-n4nc(C)cc4C)n3)n2)CC1	inactive	inactive	inactive	inactive	inactive	inactive	inactive	inactive	inactive	inactive	inactive	–	–	–
CC[C@H](C)/C=C(C)/C=C/C1=CC2=CC(=O)[C@]3(C)OC(=O)[C@@H](C(C)=O)[C@@H]3C2=CO1	inactive	inactive	inactive	inactive	inactive	inactive	inactive	inactive	inactive	–	inactive	inactive	–	–
O=C(Nc1cccnn1)N1CCN(c2nccc(-c3ccc(F)c(F)c3)n2)CC1	inactive	inactive	inactive	inactive	inactive	inactive	inactive	inactive	inactive	inactive	inactive	–	–	–
CCOC(=O)N1CCC(CN(Cc2ccc(Cl)cc2)Cc2ccc([N+](=O)[O-])s2)C1 (stereo unspecified)	inactive	inactive	inactive	inactive	inactive	inactive	inactive	inactive	inactive	inactive	–	–	–	–
C/C=C(\C)C(=O)OC1C[C@@]2(COC(C)=O)O[C@H]2/C=C\[C@@]2(C)O[C@@H]2[C@H]2OC(=O)C(COC(C)=O)=C12 (stereo partly specified)	inactive	inactive	inactive	inactive	inactive	inactive	inactive	inactive	inactive	inactive	inactive	–	–	–
